Reference: PubChem BioAssay (NCI)
This is part of a sample that, as a whole, favours compounds with a hit. Of some 83,000 tested, about 20% had one in any assay.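 Single-concentration screen, 48 h exposure, 96-well plates. Endpoint: percent growth. Below 10 = active.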 A number with no mark means an inactive call. Active and inactive are the calls of the source.

Key:
Experiment in all cases: NCI-60 one-dose screen, 48 h (100 = growth as untreated, 0 = no growth, -100 = all killed)
Conditions in all cases: 10 µM unless noted
HCT-15 colon = tested on: HCT-15 colon
HT29 colon = tested on: HT29 colon
SNB-19 CNS = tested on: SNB-19 CNS
U251 CNS = tested on: U251 CNS
PC-3 prostate = tested on: PC-3 prostate
SK-MEL-5 melanoma = tested on: SK-MEL-5 melanoma
UACC-62 melanoma = tested on: UACC-62 melanoma
LOX IMVI melanoma = tested on: LOX IMVI melanoma
SK-MEL-28 melanoma = tested on: SK-MEL-28 melanoma
SK-MEL-2 melanoma = tested on: SK-MEL-2 melanoma
EKVX NSCLC = tested on: EKVX NSCLC
SN12C renal = tested on: SN12C renal
UO-31 renal = tested on: UO-31 renal
TK-10 renal = tested on: TK-10 renal
ACHN renal = tested on: ACHN renal
CAKI-1 renal = tested on: CAKI-1 renal
A498 renal = tested on: A498 renal
CCRF-CEM leukemia = tested on: CCRF-CEM leukemia
MOLT-4 leukemia = tested on: MOLT-4 leukemia
SNB-75 CNS = tested on: SNB-75 CNS

Structure (SMILES)	growth (HCT-15 colon)	growth (HT29 colon)	growth (SNB-19 CNS)	growth (U251 CNS)	growth (PC-3 prostate)	growth (SK-MEL-5 melanoma)	growth (UACC-62 melanoma)	growth (LOX IMVI melanoma)	growth (SK-MEL-28 melanoma)	growth (SK-MEL-2 melanoma)	growth (EKVX NSCLC)	growth (SN12C renal)	growth (UO-31 renal)	growth (TK-10 renal)	growth (ACHN renal)	growth (CAKI-1 renal)	growth (A498 renal)	growth (CCRF-CEM leukemia)	growth (MOLT-4 leukemia)	growth (SNB-75 CNS)
O=C(OCc1ccc2c(Cl)cc(Cl)c(O)c2n1)N1CCN(C(=O)c2cc3ccccc3[nH]2)CC1	22.2%	59.3%	24.5%	13.6%	24.9%	25.1%	-2.56% (active)	24.6%	39.2%	27.2%	23.5%	28.1%	4.4% (active)	42.6%	11.6%	17.1%	14.2%	21%	20.5%	–
CNC(=O)c1cc(Oc2ccc3c(c2)sc2nc(-c4ccc(NC(=O)[C@@H](NC(=O)OC)C(C)C)cc4)cn23)ccn1	73.2%	72.1%	91.1%	81.6%	40.2%	5.33% (active)	42.9%	67.2%	75.7%	59.6%	66.3%	72.2%	52.5%	85.4%	83.3%	77.1%	68.5%	23.5%	23.8%	–
Cc1ccc(NC(=O)c2cc3ccccc3cc2O)c(C)c1	77.4%	104%	105%	97.5%	35.9%	49.4%	66.1%	88%	81.9%	91.8%	79.6%	89.7%	69.2%	93.8%	91.7%	66.5%	68.4%	67.8%	104%	–
COc1ccc(N/N=C/c2cn(-c3ccc(C(=O)O)cc3)nc2-c2cc3ccccc3oc2=O)cc1	30%	63.1%	75.9%	107%	–	39.5%	22.6%	25.7%	69.5%	60.3%	46.6%	89.2%	22.8%	97.1%	28.6%	60.8%	–	32.9%	34.6%	–
Cc1cc(NCCCNc2ccnc3cc(Cl)ccc23)nc(Nc2ccc(C(=O)N3CCCCC3)cc2)n1	0.549% (active)	-5.41% (active)	25.6%	-8.28% (active)	50.5%	-98.5% (active)	-71.2% (active)	-77.1% (active)	-71.2% (active)	75.7%	48.4%	36.6%	57.6%	5.49% (active)	43.2%	76.2%	66.9%	14.4%	20.7%	–
ClCCn1cnc2c(SCc3ccccc3)ncnc21	33.5%	41.2%	50.5%	39.8%	38.4%	57.3%	46.1%	22.3%	78.5%	120%	77.2%	57.5%	65.2%	83.5%	49.4%	3.9% (active)	81.6%	62.8%	45.8%	–
O=C(/C=C/c1ccccc1)N(C1CCCCC1)C1CCCCC1	86.3%	68.6%	87.7%	84.3%	60.2%	89.9%	75%	92.3%	97.9%	82.9%	85.1%	97.3%	97%	112%	86%	–	93.4%	79.6%	92.1%	–
c1ccc(Nc2nc3c(s2)CCc2c[nH]cc2-3)nc1	102%	100%	100%	89.6%	70.4%	83.5%	92.1%	82.7%	110%	99.2%	75.3%	106%	59.4%	159%	92.3%	97.3%	81%	9.72% (active)	64.7%	–
CC/C(=C(\c1ccc(Cl)cc1)c1ccc(OCCN2CCCCC2)cc1)c1ccc(O)cc1	2.22% (active)	-37.2% (active)	61.1%	0.575% (active)	30.4%	2.53% (active)	71%	-91.5% (active)	-63.4% (active)	57.2%	68%	62.5%	38.4%	68.5%	60.4%	62.3%	87.2%	23.1%	-5.41% (active)	–
O=C(Cc1ccc(/C=C/C(=O)c2ncc[nH]2)cc1)Nc1cc(F)c(F)c(F)c1	11.9%	18.1%	43.4%	8.91% (active)	–	97.7%	74.5%	-3.1% (active)	103%	114%	92.7%	56.2%	46.7%	–	93.2%	56.2%	84.8%	20.3%	–	–
COc1cc2ncnc(Nc3ccc(S(=O)(=O)Nc4nccs4)cc3)c2cc1OCCCN1CCCC1	101%	107%	103%	101%	100%	105%	97.2%	98.9%	109%	114%	107%	99.9%	84.9%	123%	108%	–	104%	100%	104%	–
CC(C)=CC(=O)N[C@H]1CC[C@]2(C)C3CC[C@]4(C)C(C(C)N(C)C)=CCC4C3CCC2[C@H]1O (stereo partly drawn)	-36.5% (active)	2.01% (active)	100%	51.5%	37.7%	-76.1% (active)	-25.1% (active)	-59.1% (active)	-72.5% (active)	106%	57.7%	70.1%	-48% (active)	85.7%	58.6%	79.4%	66.1%	13.4%	48.1%	–
Cc1ccc(Cc2cnc(NC(=O)/C=C/c3ccc(C)o3)s2)cc1	19.9%	11.4%	56.4%	41.9%	33.3%	23.8%	31.9%	49.5%	65.5%	53.8%	49.7%	51.7%	48.5%	68%	40.4%	36%	25.1%	27.8%	37.6%	–
O=C1/C(=C/c2cccc(Br)c2)COc2ccc(O)cc21	21.4%	15%	45.1%	18.3%	–	88.3%	42.6%	-37.1% (active)	98.8%	79.2%	–	4.81% (active)	54.1%	93.1%	54.6%	63.5%	99.5%	0.865% (active)	6.15% (active)	64.4%
COc1cc(/C=C/c2cn[nH]c2-c2ccc(C)cc2)cc(OC)c1OC	23%	6.79% (active)	48.2%	22.6%	28.2%	12%	32.8%	40.6%	56.8%	2.13% (active)	–	51.2%	45.9%	66%	49.4%	32.6%	33.8%	24.8%	22.8%	–
O=C1NC(=O)C(c2coc3cc(Br)ccc23)=C1c1c[nH]c2ccccc12	25%	20.6%	58%	29.6%	67.2%	80.7%	35.6%	44%	71.5%	–	54%	55%	58%	80.8%	71.3%	39.2%	5.34% (active)	29.1%	26%	–
CSc1ccc(N2C(=N)C(=S)N(c3ccc(C)cc3)C2=O)cc1	85.9%	107%	101%	91%	74%	101%	92.8%	87.4%	106%	118%	93.9%	94%	75.5%	109%	88.2%	82.7%	104%	80.6%	89.8%	–
